According to PubChem BioAssay (NCI):
Compounds without any hit were thinned out: in the full panel of roughly 79,000, 15% have a hit. No stated cut-off is given here; in the data, active means growth inhibition above about 70%; inactive means the rest. Where a SMILES comes first, the peptide text is derived from it. [ ]: non-standard residue; d: D form. ξ: configuration not given here. ξPhe(4-N(CH2CH2Cl)2) = NC(Cc1ccc(N(CCCl)CCCl)cc1)C(=O)O

Tests used:
[1] = NCI Yeast Anticancer Drug Screen. Data for the rad50 strain (AID 155);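 further: 0% = growth of vehicle-only cultures of the same strain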; conditions: S. cerevisiae rad50 strain growth inhibition; at 50.0 µM; stronger effect = higher value
In short: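 Relative growth inhibition (compound vs vehicle) was measured in yeast with a defined repair-gene alteration.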

[2] = NCI Yeast Anticancer Drug Screen. Data for the mec2-1 strain (AID 157); conditions: S. cerevisiae mec2-1 strain, at 50.0 µM, stronger effect = higher value
In short: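 Compounds were applied to mec2-1 yeast cells. Their growth was then compared with that of vehicle-treated cultures to give growth inhibition.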

[3] = NCI Yeast Anticancer Drug Screen. Data for the sgs1 mgt1 strain (AID 161);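 further: 0% = growth of cultures given vehicle only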; conditions: S. cerevisiae sgs1 mgt1 strain, at 50.0 µM, stronger effect = higher value
In short: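 This yeast growth screen uses a strain with defined DNA-repair lesions; compound-treated growth is compared with vehicle-treated growth.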

[4] = NCI Yeast Anticancer Drug Screen. Data for the cln2 rad14 strain (AID 165);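 further: 0% = growth equal to vehicle treated cultures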; conditions: S. cerevisiae cln2 rad14 strain, at 50.0 µM, stronger effect = higher value
In short: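 Strain: cln2 rad14 yeast, altered in cell cycle control and DNA damage repair. Read-out: growth inhibition vs vehicle.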

[5] = NCI Yeast Anticancer Drug Screen. Data for the bub3 strain (AID 167); conditions: S. cerevisiae bub3 mutant strain, at 50.0 µM, stronger effect = higher value
In short: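 Screening used yeast with an engineered genetic alteration affecting cell cycle control. Compound-exposed cultures were compared with vehicle cultures, and reduced growth was taken as inhibition.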

[6] = NCI Yeast Anticancer Drug Screen. Data for the mlh1 rad18 strain (AID 175); conditions: S. cerevisiae mlh1 rad18 strain growth inhibition; at 50.0 µM; stronger effect = higher value
In short: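 A repair-deficient yeast strain is exposed to test compound, and growth is scored relative to vehicle-treated controls.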

Measured: growth inhibition

Cc1ccc(C(=O)O[C@H](C(=O)O)[C@H](OC(=O)c2ccc(C)cc2)C(=O)O)cc1
inactive: [1] 18.1% | [2] -4.05% | [3] -19.6% | [4] 10.4% | [5] 2.6% | [6] -11.1%

O=C1CCN(C2(c3ccccc3)CCCCC2)CC1
inactive: [1] 3.85% | [2] -4.1% | [3] 3.55% | [4] -5.1% | [5] -8.85% | [6] -1.35%

O=C(CF)Nc1ccc([N+](=O)[O-])cc1
inactive: [1] -12.4% | [2] -7.25% | [3] -6.25% | [4] -15.7% | [5] 0.2% | [6] 9.1%

NC(=O)CI
inactive: [1] 30.8% | [2] 27.1% | [3] 38.1% | [4] 13.8% | [5] 18.5% | [6] 17.1%

CCC1c2cc(O)c(OC)cc2CCN1C (stereo not given)
inactive: [1] -7.7% | [2] -0.9% | [3] 2.45% | [4] -14.9% | [5] -7.75% | [6] -8%

c1cc(C[N+]23CN4CN(CN(C4)C2)C3)cs1
inactive: [1] -5.75% | [2] 14.2% | [3] 3.95% | [4] -7.65% | [5] 1.55% | [6] -13.7%

O=C1OC(=O)C2CC3C(CC12)C1(Cl)C(Cl)=C(Cl)C3(Cl)C1(Cl)Cl (stereo not given)
inactive: [1] -15.5% | [2] -28.2% | [3] -13.1% | [4] -5.4% | [5] -17.4% | [6] 3%

CCOC(OCC)/C(=C\N(C)C)N=C(C#N)C#N
inactive: [1] 0.95% | [2] -2.4% | [3] 5.35% | [4] -35.4% | [5] 3.25% | [6] -2.05%

C=C(C)[C@H]1Cc2c(ccc3c2O[C@@H]2COc4cc(OC)c(OC)cc4[C@@H]2C3=O)O1
inactive: [1] 43.5% | [2] 19.2% | [3] 43.4% | [4] 27.8% | [5] 49.1% | [6] 52.8%

Nc1ccc([N+](=O)[O-])cc1N
inactive: [1] 9.15% | [2] -14.7% | [3] -12.8% | [4] -36.9% | [5] -17.4% | [6] 10.2%

CC(Oc1ccc(-c2ccccc2)cc1)C(=O)O (stereo not given)
inactive: [1] -14.8% | [2] -1.25% | [3] -9.25% | [4] -4.8% | [5] -13.1% | [6] -23.4%

NC(c1ccccc1)P(=O)(O)O (stereo not given)
inactive: [1] -12.7% | [2] -20.4% | [3] -29.9% | [4] 5.85% | [5] -8.75% | [6] -33.3%

S=C1c2ccc(Cl)cc2-n2cnnc2C2CSCN12 (stereo not given)
inactive: [1] -4.1% | [2] 10.8% | [3] 7.9% | [4] 0.9% | [5] -6.1% | [6] 26.4%

CCC1(CC)C(=O)NC(=NCCCC(N)C(=O)O)NC1=O (stereo not given)
inactive: [1] 8.75% | [2] -3.05% | [3] 8.15% | [4] 11.4% | [5] 23.6% | [6] 7.4%

CCCC/C=C(/C)C1(CC)C(=O)NC(=O)NC1=O
inactive: [1] 5.05% | [2] 14.2% | [3] -2% | [4] -28.1% | [5] -7.3% | [6] 4.6%

CCOC(=O)C(Cc1ccc(N(CCCl)CCCl)cc1)NC(=O)C(Cc1ccccc1)NC(=O)C(NC(=O)CNC(=O)C1CCCN1)C(C)C (stereo not given) (H-PGVF[ξPhe(4-N(CH2CH2Cl)2)]-OEt; configuration not given here)
inactive: [1] -4.6% | [2] 11.8% | [3] 20.3% | [4] 3.35% | [5] 6.1% | [6] 29.6%

Clc1ccc(NC2=NCCS2)cc1Cl
inactive: [1] -9% | [2] -22.8% | [3] 41.4% | [4] -7.55% | [5] -3.05% | [6] 10.9%

CCc1ccccc1[N+](=O)[O-]
inactive: [1] 27.2% | [2] 28.7% | [3] 3.8% | [4] 4.65% | [5] 6.45% | [6] 21.2%

OC1CCN(C2(c3ccccc3)CCCCC2)CC1
inactive: [1] -13.9% | [2] 1.45% | [3] -1.85% | [4] -4.25% | [5] -6.1% | [6] 0.15%

CCCc1ccc(CCN)cc1
inactive: [1] -8.55% | [2] -9% | [3] -15.1% | [4] -9.45% | [5] -2.3% | [6] -23.2%
